Screening data from PubChem BioAssay.
This is a sample that favours compounds with a hit; in the whole collection about 2.9% have one here.
Pol iota inh: qHTS for Inhibitors of Polymerase Iota. 1% of 390,000 active. AID 588590, 2011. Pol iota fluorescent replication assay, 10 min. Potency, µM (series often up to 115 µM), for inactives: at the highest dose activity, negative = inhibition, actives largely listed as inhibitors; note: potency is the fitted concentration of half-maximal effect
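Fluorescent replication assay read twice, at 0 min and 10 min after adding 50 nM (final) substrate. Enzyme (10 nM) and compounds were first incubated 15 min at room temperature; enzyme-free buffer wells were negative controls.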
POLK inh: qHTS for Inhibitors of Polymerase Kappa. DNA polymerase kappa (Homo sapiens), Q9UBT6. AID 588579, 2011. 0.53% of 400,000 active. Potency, µM (doses to about 107 µM), for the others: top-dose activity, negative = inhibition, hits mostly inhibitors. purified Pol kappa, fluorescent DNA synthesis assay, 10 min; note: potency is the fitted concentration of half-maximal effect; % is set by controls: 0 for no effect and ±100 for the full control effect
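Readout: fluorescence, taken kinetically at 0 and 10 min. Conditions: 10 nM Pol kappa, 15 min RT compound preincubation, 50 nM substrate final. Controls: enzyme-free buffer wells.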
12-LOX inh: Primary qHTS assay for inhibitors of human arachidonate 12S-lipoxygenase (ALOX12): Round 2; Polyunsaturated fatty acid lipoxygenase ALOX12 (Homo sapiens), P18054; purified 12hLO, xylenol orange hydroperoxide absorbance; Potency, µM (doses to about 108 µM), without a hit: at the top dose activity change, negative = inhibition, usual class: inhibitors; 1.1% of 580,000 active; note: potency is the fitted concentration of half-maximal effect; % is set by controls: 0 for no effect and ±100 for the full control effect
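Purified human 12hLO at 150 nM in 25 mM Hepes, 0.01% Triton X-100, pH 7.0, preincubated 15 min at room temperature with compound. Reaction started with 40 uM arachidonic acid, 30 min at room temperature. Hydroperoxide measured by Fe-xylenol orange, 573/405 nm absorbance ratio.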
PI5P4Ka inh: qHTS for Inhibitors of phosphatidylinositol 5-phosphate 4-kinase (PI5P4K). Phosphatidylinositol 5-phosphate 4-kinase type-2 alpha (Homo sapiens), P48426. PI5P4Kalpha enzyme, ADP-Glo luminescence, 60 min; active compounds read low. max response, %. 1.2% of 330,000 active; active = max response of -50% or lower; inconclusive = between -30% and -50%; inactive = -30% or higher; note: value at the top dose of about 77 µM; % is set by controls: 0 for no effect and ±100 for the full control effect
Target sequence (P48426 whole entry, looked up): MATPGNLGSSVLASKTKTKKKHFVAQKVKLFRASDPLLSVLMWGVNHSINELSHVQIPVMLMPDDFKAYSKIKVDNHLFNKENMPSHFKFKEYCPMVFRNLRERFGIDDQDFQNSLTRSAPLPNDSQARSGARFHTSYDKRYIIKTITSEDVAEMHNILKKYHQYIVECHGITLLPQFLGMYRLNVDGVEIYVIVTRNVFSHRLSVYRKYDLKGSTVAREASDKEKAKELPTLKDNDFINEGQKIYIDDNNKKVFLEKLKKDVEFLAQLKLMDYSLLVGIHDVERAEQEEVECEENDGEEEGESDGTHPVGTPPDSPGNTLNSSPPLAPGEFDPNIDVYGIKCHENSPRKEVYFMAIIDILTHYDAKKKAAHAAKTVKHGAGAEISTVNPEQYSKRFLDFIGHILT
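Quantitative HTS of the MLSMR library against PI5P4Kalpha with substrate. ATP added last at 5 microM final; room temperature, 60 minutes. Remaining ATP depleted, ADP converted and read as luminescence.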
Pol beta inh: qHTS Assay for Inhibitors of DNA Polymerase Beta | 1.3% of 340,000 active | Pol beta primer extension/strand displacement, fluorescence kinetic | P06746 | Potency, µM (titrated, usually from 114 µM), for the others: at the highest dose activity change, negative = inhibition, hits mostly inhibitors | AID 485314, 2010; note: potency is the fitted concentration of half-maximal effect; % is set by controls: 0 for no effect and ±100 for the full control effect
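Human Pol beta at 10 nM; strand-displacement substrate 50 nM final. Compound exposure 15 min at room temperature before start, reaction 10 min at room temperature.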
Pol eta inh: qHTS for Inhibitors of Polymerase Eta. Potency, µM (titrated, usually from 114 µM), without a hit: at the top dose activity change, negative = inhibition, most hits filed as inhibitors. recombinant Pol eta, fluorescent DNA replication assay. 1.2% of 390,000 active. DNA polymerase eta (Homo sapiens), Q9Y253; note: potency is the fitted concentration of half-maximal effect; % is set by controls: 0 for no effect and ±100 for the full control effect
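Fluorescent replication assay: 50 nM final substrate added after a 15 min room-temperature compound preincubation with 10 nM enzyme. Signal taken at 0 min and again at 10 min.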
Active calls of the source: *; ? = inconclusive; / = not tested or not shown; ! = repeats disagree; [ ] = another dose, or the depositor's remark. Unless noted, calls come from the whole dose curve; as a rule, active = well fitted inhibition curve with a large enough effect; inconclusive = small, poorly fitted or top-dose-only effect, or another doubt; inactive = no such curve, though single readings can be large or run the other way.

SMILES | Pol iota inh | POLK inh | 12-LOX inh | PI5P4Ka inh | Pol beta inh | Pol eta inh
NC(=O)OCCCc1ccccc1 | ? | 0% | 36% | 2 | / | -5%
Cc1ccc(NC(=O)Cn2c(=O)oc3cc(S(=O)(=O)N4CCCCCC4)ccc32)cc1Cl | -14% | -15%[60.1 µM] | ? | / | ? | 6%
CCCCC/C=C\C/C=C\C/C=C\C/C=C\CCCC(=O)NCC(=O)O | 2.2µM* | 7.5µM*! | 7%[22.9 µM] | / | 1.4µM* | 0.5µM*
C[C@]12CC[C@@H]3c4ccc(OC(=O)N(CCCl)CCCl)cc4CC[C@H]3[C@@H]1CC[C@@H]2O | / | 8.9µM* | / | / | / | /
CNC(=O)NC(=O)CN1CCN(C(=O)Cc2cccc(OC)c2)CC1 | / | / | 22% | / | / | /
Cc1ccc(/C=C2\C(=O)NC(=O)N(CCc3ccc(F)cc3)C2=O)s1 | 112% | -3% | ? | ? | 0% | -1%
Nc1ccccc1C(=O)OC1CSC1 | 9% | -2% | ? | / | 56µM* | ?
CCOC(=O)c1ccccc1NC(=O)c1c(O)[nH]c(=S)[nH]c1=O | 30% | 7% | ? | -23 | / | -7%
Cc1ccnc(NS(=O)(=O)c2ccc(N=Cc3c(O)n(C)c(=O)n(C)c3=O)cc2)n1 | 5% | -5% | 5µM* | -6 | ? | -4%
Cc1nn(Cc2ccccc2)c(C)c1C=C1C(=O)NC(=S)NC1=O | -2% | -26% | ? | -57* | 28% | -1%
CCOC(=O)[C@]12Cc3ccc(C)cc3[C@H]1N(C1CCCCC1)C(=O)c1cc(OC)ccc12 | / | / | 56µM* | -6 | / | /
COc1cc(/C=C2\C(=O)NC(=O)N(c3ccccc3)C2=O)cc(OC)c1O | 25µM* | 0% | ? | / | 2% | 3%
CC1(C)CC(=O)C(C2(O)C(=O)NC(=O)NC2=O)=C(O)C1 | 8.9µM* | 0% | -23% | / | 13% | 4%
COc1ccccc1NC(=O)Nc1ccc2n(c1=O)C[C@H]1C[C@@H]2CN(C2CCOCC2)C1 | / | / | 13µM* | / | / | /
Cc1cc(C)nc(NS(=O)(=O)c2ccc(N=Cc3c(O)n(C)c(=O)n(C)c3=O)cc2)n1 | 12% | 2% | -2% | -7 | 13% | -14%
Cc1ccc(-c2nc(N(C)C3CCN(C)CC3)c3ccccc3n2)cc1 | ? | -8% | -18% | / | 28µM* | 1%
CNC(C)C#Cc1ccc2oc3cc(C)c(C)cc3c(=O)c2c1 (stereo not drawn) | 8.9µM* | 19% | -20% | 6 | / | -16%
COc1ccccc1NC(=O)N1C[C@@H]2C[C@H](C1)c1c(C3CCCCC3)ccc(=O)n1C2 | / | / | 10%[176 µM] | / | / | /
COc1ccc([C@@H]2CN(C(=O)Cc3nonc3C)[C@@H]3C4CCN(CC4)[C@@H]32)cc1 | / | / | 2% | / | / | /
O=C(Cn1cc(C=C2C(=O)NC(=O)NC2=O)c2ccccc21)NCC1CCCO1 (stereo not drawn) | ? | -8% | 13µM* | ? | -13% | 10%
CCC(CC)COC(=O)C1=C(C)N[C@]2(C)C[C@H]1c1ccccc1O2 | / | / | -1% | / | / | /
Cc1cccc(NC(=O)N2[C@H]3CC[C@@H]2c2cnc(-c4ccccc4)nc2C3)c1 | / | / | 15% | / | / | /
COc1ccc(N2C(=O)/C(=C/c3cc(C)n(-c4ccc(C)cn4)c3C)C(=O)NC2=S)c(OC)c1 | 1% | 0% | 35µM* | ? | 1% | ?
CCc1ccc(NC(=O)Cn2c(=O)oc3cc(S(=O)(=O)NCc4ccccc4)ccc32)cc1 | -13% | -31% | -9% | / | 20µM* | -9%
C[N+]1(C)[C@@H]2CC[C@H]1CC(OC(=O)[C@@H](CO)c1ccccc1)C2 (stereo partly drawn) | ? | -2% | 18µM* | -58* | 28% | 5%
CC(C)C1=NOC2(CCCN(Cc3ccccn3)C2)C1 (stereo not drawn) | / | / | 55%[176 µM] | / | / | /
N#CC1=C(N)Oc2c(c(=O)sc3ccccc23)C1c1ccncc1 (stereo not drawn) | 30% | -1% | -7% | ? | 38% | -14%
